ALDH1A1 block: blocks purified human ALDH1A1 activity; P00352; Purified ALDH1A1, NADH fluorescence, propionaldehyde substrate; Potency, µM (top dose mostly 75.3 µM), for the others: top-dose activity, negative = inhibition, hits mostly inhibitors; hit rate 7.3% among 220,000; AID 1030;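 note: potency is the fitted concentration of half-maximal effect; plate controls were no enzyme wells and a reference inhibitor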
PNC inhibitor: blocks assembly of the perinucleolar compartment; PC3M PTB-GFP, PNC prevalence imaging, 16 h; active compounds read low; activity change (PNC), negative = inhibition, % at 10 µM; hit rate 3.1% among 140,000; AID 2417;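 active = readout at or below -70, meaning at least 70% loss of cells showing the perinucleolar compartment, a nuclear body marking cancer cells; inconclusive = readout between -30 and a set limit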;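 note: plate controls were DMSO wells for no effect and camptothecin positive control wells for full effect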
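PC3M cells stably expressing PTB-GFP, 750–1000 cells/well, treated 16 h at 37 °C with compound (23 nl of library stock), in duplicate. After paraformaldehyde fixation and Hoechst stain, imaged at 20x; PNC prevalence scored by image analysis.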
HPGD block: inhibitors of human 15-hydroxyprostaglandin dehydrogenase (HPGD) | P15428 | purified HPGD, NADH fluorescence kinetic, PGE2 substrate | Potency, µM, without a hit: top-dose activity change, negative = inhibition, hits mostly inhibitors | hit rate 4.3% among 150,000; note: potency is the fitted concentration of half-maximal effect
Target sequence (P15428 whole entry, looked up): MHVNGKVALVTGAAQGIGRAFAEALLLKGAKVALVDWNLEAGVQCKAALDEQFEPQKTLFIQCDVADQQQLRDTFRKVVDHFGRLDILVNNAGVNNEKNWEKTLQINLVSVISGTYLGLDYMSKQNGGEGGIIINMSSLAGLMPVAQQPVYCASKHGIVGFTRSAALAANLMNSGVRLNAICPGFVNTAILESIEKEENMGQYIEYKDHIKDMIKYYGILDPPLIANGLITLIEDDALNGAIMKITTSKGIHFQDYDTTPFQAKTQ
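NADH formation kinetics: reaction with 30 uM PGE2 and 1 mM NAD+ (final), 20 nM enzyme, Tris-HCl pH 8 with Tween 20, after 15 min compound preincubation at room temperature. Fluorescence change, last versus first of five reads.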
Numbers without * were called inactive; ? = inconclusive; . = no result shown; [ ] = remark or other dose. In the library only some 11% were active in any assay of this set; here they are far more common. Unless noted, calls come from the whole dose curve; as a rule, active = well fitted inhibition curve with a large enough effect (not every such curve was filed as active); inconclusive = small, poorly fitted or top-dose-only effect, or another doubt; inactive = no such curve, though single readings can be large or run the other way. Unless noted, % is set by controls: 0 for no effect and ±100 for the full control effect.

SMILES	ALDH1A1 block	PNC inhibitor	HPGD block
Cc1ccc(Oc2ccc(/C=N/O)cn2)cc1	-7%	-25	-9%
Cc1cc2nc(CS(=O)(=O)c3ccccc3)cc(=O)n2[nH]1	11%	.	.
CN(C)C=Nc1ncc2c3ccccc3n(Cc3ccccc3)c2c1C#N	?	-2	?
Cc1cc(C(=O)CSc2nc3ccccc3c(=O)[nH]2)c(C)n1C	-4%	?	22µM*
COc1ccc(/C=N/OCC(=O)N(Cc2ccc(OC)cc2)c2ccccc2C(=O)O)cc1	-9%	20	-7%
COc1ccc(NC(=O)CCN2C(=O)C3C4CCC(C4)C3C2=O)cc1 (stereo not given)	13µM*	-21	-9%
O=C(Cc1cccc(C(F)(F)F)c1)NCc1ccc(Cl)cc1Cl	2%	-20	-15%
O=S(=O)(NCc1cc(-c2ccccc2Cl)no1)c1ccc(Cl)cc1	?	11	-7%
COc1ccc(CC(=O)Nc2cc(=O)n(C)c(=O)n2C)cc1OC	17%	.	.
CC(=O)Nc1ccc(NC(=O)CSc2nnc3ccc(-c4ccc(F)cc4)nn23)cc1	11%	.	.
Cc1ccc(NC(=O)COc2ccc(CCO)cc2-n2nc3ccccc3n2)cc1C	?	-25	?
Cc1onc(-c2ccccc2)c1C(=O)Nc1ccc(-c2nnc3n2CCCCC3)cc1	3%	9	7.1µM*
O=C(c1c[nH]c(C(=O)N2CCN(Cc3ccccc3)CC2)c1)C1CCCCC1	7.9µM*	.	.
O=C(CN1CCN(C(=O)c2ccco2)CC1)Nc1cccc([N+](=O)[O-])c1	-9%	.	.
S=C(NCCc1cnc[nH]1)NC1CCCC1	8%	.	.
NS(=O)(=O)c1ccc(NC(=S)NC2CCCCCC2)cc1	?	-1	-12%
O=C(CSc1nnc(-c2ccc(Cl)cc2)n1-c1ccc(Cl)cc1)N/N=C/c1ccco1	?	11	-18%
COc1ccccc1NC(=O)Cn1cnc2c(oc3ccccc32)c1=O	13%	0	-5%
CCC1C(=O)CC(c2ccco2)NC1c1ccco1 (stereo not given)	?	-100*	-12%
COCCNC(=O)CSc1nc(-c2ccccc2)cs1	0%	-13	32µM*
CCOc1ccc(NC(=O)CN(C)CC(=O)Nc2ccc(Br)cc2F)cc1OCC	-4%	.	.
CC(=O)OC1CSC2c3ccccc3C(=O)N2Cc2sccc21 (stereo not given)	-3%	.	.
O=C(CCN1C(=O)c2ccccc2C1=O)N1CCCCCC1	20µM*	16	16µM*
Cc1ccc(S(=O)(=O)c2nc(C)oc2N2CCOCC2)cc1	-9%	.	.
COc1ccc(/C=C2\NC(=S)N(CC3CCCO3)C2=O)c(OC)c1 (stereo not given)	1.3µM*	45	-15%
SMILES	ALDH1A1 block	PNC inhibitor	HPGD block
CC(C)(C)c1ccc(S(=O)(=O)N2CCN(c3ncccn3)CC2)cc1	8%	.	.
O=C(C[C@@H]1C=Cc2ccccc2N1C(=O)c1ccccc1)c1ccccc1	?	.	-17%
Cc1cccc(-c2nnc(SCC3CNC(=O)O3)n2-c2ccc(Cl)cc2)c1 (stereo not given)	1.4µM*	?	-18%
COc1cc(C2c3c(-c4cc(C)cc(C)c4O)n[nH]c3C(=O)N2CCCO)cc(OC)c1OC (stereo not given)	9%	-100*	14%
COc1cc(OC)cc(C(=O)NC(=S)Nc2ccc(N3CCCC3)cc2)c1	11µM*	?	-11%
OCCNNC(=S)NC1CC2C=CC1C2 (stereo not given)	-15%	.	.
COc1ccc(OCCC(=O)N2CCCCC2)cc1	1%	3	16µM*
CCCn1c(CCC(=O)O)ccc1-c1cccs1	?	-2	?
CCN(C(=O)COC(=O)c1ccc(Cl)c(N)c1)C1CCS(=O)(=O)C1 (stereo not given)	-2%	.	.
COc1ccc(-n2c(=O)c(C)nc3cnc(N(C)C)nc32)cc1	?	.	-8%
O=C1[C@@H]2C(c3cccnc3)=NO[C@@H]2C(=O)N1c1ccc2ccccc2c1	1.6µM*	.	.
Cc1ccccc1N1CCN(C2=NC(=O)/C(=C/c3cn[nH]c3-c3ccccc3)S2)CC1	-2%	-5	-3%
CCOC(=O)c1cc2c(C)n(-c3ccc(OCC)cc3)c(C)c2cc(C(=O)OCC)c1=O	26%	16	-4%
Cc1nc([N+](=O)[O-])c(Sc2nc3ccccc3[nH]2)n1Cc1ccccc1	-8%	-20	-4%
CCCCCCCCCCCCOCC1CO1 (stereo not given)	?	.	-4%
CCOc1ccc(C)cc1S(=O)(=O)N1CCCCC1	13%	48	0%
Cn1c(Cn2nnc3ccccc32)nnc1SCC(=O)N1c2ccccc2CCc2ccccc21	8.9µM*	3	-1%
Cc1cc(C)n(-c2ccc(C(=O)N3CC(C)OC(C)C3)cc2)n1 (stereo not given)	-2%	.	.
CCOc1ccc(C(=O)NCC(=O)OCc2cc(C(C)=O)ccc2OC)cc1	3.5µM*	?	-6%
Cc1cc(C)c(S(=O)(=O)NCc2ccncc2)c(C)c1	6%	?	-6%
CS(=O)(=O)N(C(=O)NC(=O)NC12CC3CC(CC(C3)C1)C2)C1CCCCC1	6%	.	.
CC1Cc2ccccc2N1C(=O)CO/N=C/c1ccccc1OC(F)F (stereo not given)	?	40	-18%
Cc1ccc(S(=O)(=O)N2CCN(Cc3ccsc3)CC2)cc1	1%	.	.
N#CC1=C(N)NC(SCC(=O)Nc2ccccc2)=C(C#N)C12CCCCC2	25µM*	-1	-26%
COc1ccc(NC(=O)c2cc(S(=O)(=O)N3CCOCC3)cs2)cc1	-2%	.	.
SMILES	ALDH1A1 block	PNC inhibitor	HPGD block
Cc1ccc(CNCC(=O)Nc2ccc(C)cc2Br)cc1	4%	.	.
CC(C)C[C@H](NC(=O)OC(C)(C)C)C(=O)N1CCC(C(=O)N[C@@H](Cc2ccccc2)C(=O)O)CC1	6%	50	0%
COc1ccccc1CC(NC(C)=O)C(=O)NC1CCN(C(=O)c2ccc([N+](=O)[O-])cc2)CC1 (stereo not given)	8%	89	-1%
CCCC(O)(CCC)C(=O)NN(C(=O)CCl)c1ccccc1	25µM*	?	-10%
CNCc1sccc1C	3%	.	.
Cc1ccc(S(=O)(=O)NN=C2CCN(Cc3ccccc3)CC2)cc1	3.5µM*	0	-4%
CCOC(=O)c1ccc(N2NC(=O)/C(=C/c3ccc(OC(=O)c4ccco4)c(OC)c3)C2=O)cc1	?	?	13µM*
C=C(C)C(O)/C=C/c1cccc(OC)c1 (stereo not given)	-9%[13.5 µM]	.	.
C=CCc1cc(C=O)cc(OCC)c1O	-7%	.	.
COc1ccc(NC(=O)N2CCCC2)cc1OC	3%	-109*	-11%
O=C(NCc1ccco1)c1nc2ccccc2s1	?	27	?

Bioassay records deposited in PubChem BioAssay by National Center for Advancing Translational Sciences (NCATS).
